# Screening data: PubChem, several laboratories
# MBD2 DNA inh: MBD2-methylated oligo binding inhibition; Q9UBB5; TR-FRET, MBD2 binding to methylated oligonucleotide; inhibition, % at 4.4 µM; 0.31% of 370,000 active; in the data active = inhibition above about 13%
# Rin1 Abl inh: inhibitors of human Rin1-Abl protein interaction | P00519+Q13671 | TR-FRET Rin1/Abl binding, biochemical | inhibition, % at 7.35 µM | 0.4% of 360,000 active; in the data active = inhibition above about 5%, passing the limit was not always enough
# UHRF1 binding: human UHRF1 methylated DNA binding inhibitors | Q96T88 | UHRF1 binding to methylated oligo, TR-FRET | inhibition, % at 4.4 µM | 0.75% of 370,000 active | AID 687016; in the data active = inhibition above about 21%;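 also: UHRF1 SRA domain binding a hemimethylated CpG hairpin DNA probe; 0% = median of test compound wells and 100% = reference inhibitor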
# KLK7 zymogen act: activators of human kallikrein-7 zymogen | purified proKLK7, EDANS-DABCYL substrate fluorescence; 100% is mature enzyme control, 0% vehicle | AID 652039 | 0.9% of 370,000 active | P49862 | activation, % at 7 µM;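 active = activation above the mean of all tested compounds plus 3 SD, computed per campaign excluding outliers beyond control limits, cut at about 13% in these data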
# LEDGF integ inh: blocks HIV-1 LEDGF/p75-dependent DNA integration; TR-FRET IN-LEDGF/p75 DNA integration, Eu/Cy5; inhibition, % at 3.7 µM; 0.64% of 370,000 active; AID 743269;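 active = inhibition above the screen-wide mean plus 3 SD, cut at about 13% in these data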;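 also: signal is the Cy5 over europium emission ratio at 671 and 618 nm; 0% = plate median of compound wells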
# Neddyl block: blocks human cullin neddylation. P61081+Q13564. TR-FRET cullin neddylation, biochemical. calls only at 25 µM. 0.58% of 360,000 active. AID 651699; in the data active = inhibition above about 36%
# Rin1-Abl confirm: Rin1-Abl interaction inhibition confirmation; inhibition, % at 7.35 µM; shares compounds with Rin1 Abl inh; 49% of 1,300 active; AID 602124; TR-FRET Rin1-Abl binding, purified proteins; in the data active = inhibition above about 6.5%
# GFP quencher: quenches GFP fluorescence, counter-screen for Rin1-Abl inhibitors. shares compounds with Rin1 Abl inh. inhibitors/quenchers counterscreen. inhibition, % at 6.75 µM. 8.5% of 1,300 active; in the data active = inhibition above about 6.5%;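 also: ABL1-eGFP fusion protein alone without its partner RIN1-SBP; 0% = protein with vehicle and 100% = wells lacking protein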
# UHRF1 DNA bind: inhibits human UHRF1 binding to methylated oligonucleotide, MBD2 counter-screen | TR-FRET | 25% of 1,000 active | AID 720530 | shares compounds with MBD2 DNA inh | inhibition, % at 4.4 µM; in the data active = inhibition above about 21%;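 also: UHRF1 SRA domain binding a labeled hemimethylated CpG hairpin DNA; 0% = vehicle only and 100% = reference inhibitor with vehicle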
# MBD2 confirm: confirmation of human MBD2-DBD methylated oligonucleotide binding inhibitors. inhibition, % at 4.4 µM. TR-FRET MBD2-DBD binding to methylated oligonucleotide. shares compounds with MBD2 DNA inh. 26% of 1,000 active. AID 720531
# IN multimer up: HIV-1 integrase multimerization activation, counter-screen; shares compounds with LEDGF integ inh; TR-FRET HIV-1 integrase multimerization, biochemical; activation, % at 7.7 µM; 17% of 2,000 active; in the data active = activation above about 8.9%
# TR-FRET interf: optically interferes with TR-FRET readout in LEDGF counter-screen | 2,000 tested, under 10 active | AID 1053135 | inhibition, % at 7.7 µM | shares compounds with LEDGF integ inh | TR-FRET optical interference counterscreen, HIV-1 IN multimerization;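 active = inhibition above the mean over all tested compounds plus 3 SD, which no compound reached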;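 also: 0% = integrase with antibodies and DMSO and 100% = antibodies without integrase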
# LEDGF integ conf: LEDGF/p75-dependent HIV-1 integration inhibition, confirmation; inhibition, % at 3.7 µM; AID 1053136; 36% of 2,000 active; TR-FRET LEDGF/p75-dependent HIV-1 integration, biochemical; shares compounds with LEDGF integ inh
# The depositor's hits bear a star; i = inactive; x = no result given; + = active, no number. Compounds with a hit are over-represented: about 3.1% of the library has one in this group of screens. Rule as the data show it, unless noted: active = inhibition above about 14%; inactive = the rest.
SMILES,MBD2 DNA inh,Rin1 Abl inh,UHRF1 binding,KLK7 zymogen act,LEDGF integ inh,Neddyl block,Rin1-Abl confirm,GFP quencher,IN multimer up,TR-FRET interf,LEDGF integ conf,others
N#Cc1ccccc1NCCCN1CCC(C(O)(c2ccccc2)c2ccccc2)CC1,-4,x,-1,-1,12,x,x,x,x,x,x,
C[C@@H]1CN([C@@H](C)CO)C(=O)CCCn2nncc2CO[C@@H]1CN(C)S(=O)(=O)c1ccc(-n2cccn2)cc1,-1,3,2,0,-4,i,x,x,x,x,x,
Cc1cc2nc3ccc(N(C)C)cc3nc2cc1N,-2,15*,2,7,31*,+,-12,34*,15*,-75,72*,
N/C(=N\O)c1cn(Cc2ccccc2Cl)c2ccccc12,-1,1,-2,0,0,i,x,x,x,x,x,
CCOCCCNC(=S)N1CCN(c2nc(-c3ccc(F)cc3)cs2)CC1,-5,1,-2,0,3,i,x,x,x,x,x,
O=C1[C@@H](Oc2ccccc2)[C@@H](c2ccncc2)N1c1ccccc1,5,-2,1,0,-3,i,x,x,x,x,x,
O=C(CCc1ccc(S(=O)(=O)N2CCOCC2)cc1)N/N=C/c1ccc(O)c(O)c1O,-3,13*,1,-1,17*,i,11*,9.4*,18*,-66,27*,
CN(CCc1ccccc1)C(=O)c1ccc(NC(=O)Cc2cccc(NC(=O)C3CCN(C(=O)c4ccccc4)CC3)c2)cc1,-1,9.1*,1,0,21*,i,9.1*,1,-3,13,1,
Cc1ccc(S(=O)(=O)N2CCCCC2)cc1NC(=O)COC(=O)C1CC1,2,-2,0,0,-7,i,x,x,x,x,x,
COc1ccc(O)c(C(c2c(C)[nH][nH]c2=O)c2c(C)[nH][nH]c2=O)c1,9,22*,14,0,22*,i,0,-1,0,-1,12,
CC(=O)Nc1ccc(S(=O)(=O)N2CCN(c3cc(C)nc4ccccc34)CC2)cc1,-6,-3,-1,1,1,i,x,x,x,x,x,
CN(C)c1ccc(-c2[nH][nH]c(=O)c2NC(=O)c2ccc3ccccc3n2)cc1,8,36*,17,-12,31*,i,10*,3,6,-23,19*,
Cc1ccc2c(c1)c(=O)c1c3n2CCN(C(=O)CCl)C3CC1 (stereo not drawn),-9,9.4*,-4,-2,14*,i,2,5,15*,-54,49*,
CCCCn1c(NS(=O)(=O)c2ccccc2)c(S(=O)(=O)c2ccc(C)cc2)c2nc3ccccc3nc21,21*,22*,17,4,23*,i,11*,-1,2,-6,73*,UHRF1 DNA bind=-4;MBD2 confirm=14*
COCc1cc(=O)[nH]c2cc(NC(=O)C(C)(C)CCl)c(C)cc12,0,2,5,1,0,i,x,x,x,x,x,
O=C(Cc1ccc(S(=O)(=O)N2CCOCC2)s1)NCC(=O)Nc1ccccc1Br,7,0,4,-1,-2,i,x,x,x,x,x,
O=C(N/N=C/c1ccc(-c2ccc(S(=O)(=O)Nc3ncccn3)cc2)o1)c1cc2ccccc2cc1O,5,0,17,-1,10,i,x,x,x,x,x,
